Measurements as given in PubChem BioAssay.
For part of these data: Entries with a potency or affinity are not part of this list. The source made the active and inactive calls.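 How the source made its calls, unless noted: active means hit in primary screen, with calcium signal over 5 SD above buffer well mean in both duplicates; inactive means the rest.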

Key:
[1] = tested on: TRPC4 beta (transient receptor potential cation channel C4), mouse; assay: TRPC4 cation channel opening, retest – cell-based, Fluo4 calcium, HEK293 TRPC4beta/mu-opioid, duplicates, 10 µM, confirmation (AID 2426;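 active means fluorescence ratio normalized to control raised more than 50% in primary screen plus both repeat runs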;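 on activation: percent rise of integrated ratio over buffer wells lacking compound which define 0%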); settings: Fluo4 calcium fluorescence, at 10 µM; stronger effect = higher value
[2] = tested on: transient receptor potential cation channel C4 beta (TRPC4), mouse; assay: TRPC4 cation channel opening, second retest – cell-based, second round, Fluo4, HEK293 TRPC4beta/mu-opioid, 1 µM, confirmation (AID 2461;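 active means primary screen active and over 50% activation in each of two duplicate runs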;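 on activation: 0% = wells without test compound as baseline of integrated fluorescence ratio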); settings: Fluo4 calcium fluorescence, at 1 µM; stronger effect = higher value
[3] = tested on: TRPC4 (transient receptor potential cation channel C4 beta), mouse; assay: potentiation of DAMGO EC20 TRPC4 response – cell-based, second round, Fluo-4, HEK293 TRPC4beta/mu-opioid, 1 µM, confirmation (AID 2554;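 active means primary screen hit whose fluorescence ratio, in both repeats, exceeds the weak agonist control mean by 3 SD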); settings: DAMGO EC20, Fluo-4 calcium flux, at 1 µM; stronger effect = higher value
[4] = tested on: TRPC4 beta (transient receptor potential cation channel C4), mouse; assay: potentiation of DAMGO EC20 TRPC4 response – cell-based, Fluo-4, HEK293 TRPC4beta/mu-opioid, confirmation (AID 2555;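 active means primary screen hit whose calcium fluorescence ratio, in both repeats, exceeds the weak agonist control mean by 3 SD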); settings: DAMGO EC20, Fluo-4 calcium flux, at 10 µM; stronger effect = higher value
[5] = biological target: Short transient receptor potential channel 4 (Mus musculus) (UniProt Q9QUQ5); assay: blockers of DAMGO-evoked TRPC4 calcium flux – cell-based, Fluo4, HEK293 TRPC4beta/mu-opioid, confirmation (AID 2636;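 active means calcium signal cut by more than 3 SD below the full-agonist control yet still positive, in both repeats and the earlier primary screen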); settings: at 10 µM; stronger effect = higher value
Sequence of Short transient receptor potential channel 4 (Mus musculus) (Q9QUQ5 whole entry, looked up): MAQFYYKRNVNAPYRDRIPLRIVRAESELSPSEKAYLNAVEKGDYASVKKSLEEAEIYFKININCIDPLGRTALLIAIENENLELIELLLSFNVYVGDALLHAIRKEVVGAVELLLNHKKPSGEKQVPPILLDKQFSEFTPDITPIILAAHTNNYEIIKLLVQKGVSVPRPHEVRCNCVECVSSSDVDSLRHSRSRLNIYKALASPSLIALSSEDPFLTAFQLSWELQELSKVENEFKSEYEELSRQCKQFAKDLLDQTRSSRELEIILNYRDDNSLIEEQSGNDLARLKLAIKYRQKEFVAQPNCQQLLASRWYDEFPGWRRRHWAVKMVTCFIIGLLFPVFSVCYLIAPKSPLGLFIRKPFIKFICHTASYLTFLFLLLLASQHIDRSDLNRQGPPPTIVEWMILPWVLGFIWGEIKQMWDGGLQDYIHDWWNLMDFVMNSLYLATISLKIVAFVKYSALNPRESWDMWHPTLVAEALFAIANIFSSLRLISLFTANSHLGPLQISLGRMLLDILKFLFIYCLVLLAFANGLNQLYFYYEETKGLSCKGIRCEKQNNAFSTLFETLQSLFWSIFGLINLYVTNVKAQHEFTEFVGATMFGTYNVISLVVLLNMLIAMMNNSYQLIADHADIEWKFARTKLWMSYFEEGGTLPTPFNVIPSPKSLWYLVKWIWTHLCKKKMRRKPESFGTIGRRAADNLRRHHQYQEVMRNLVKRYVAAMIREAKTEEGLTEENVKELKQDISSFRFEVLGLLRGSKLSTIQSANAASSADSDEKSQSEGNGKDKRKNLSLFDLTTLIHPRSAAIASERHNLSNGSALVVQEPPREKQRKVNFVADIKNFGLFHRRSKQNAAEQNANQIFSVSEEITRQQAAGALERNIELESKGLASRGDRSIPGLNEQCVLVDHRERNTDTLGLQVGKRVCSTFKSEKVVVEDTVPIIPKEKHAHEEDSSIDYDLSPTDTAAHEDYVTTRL

[6] = biological target: Short transient receptor potential channel 4 (Mus musculus) (UniProt Q9QUQ5); assay: blockers of DAMGO-evoked TRPC4 calcium flux – cell-based, second round, Fluo4, HEK293 TRPC4beta/mu-opioid, 1 µM, confirmation (AID 2637;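 active means calcium signal ratio cut to more than 3 SD under the fully stimulated control mean yet still positive, in both repeats and the primary screen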); settings: at 1 µM; stronger effect = higher value
[7] = biological target: Short transient receptor potential channel 4 (Mus musculus) (UniProt Q9QUQ5); assay: potentiation of DAMGO-evoked TRPC4 calcium signal – cell-based, HEK293 TRPC4/mu-opioid, Fluo-4 calcium, EC20 DAMGO, dose response (AID 434941;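 active means earlier screen potentiator hit that boosts the TRPC4 ion channel at some dose, with a dose response; inactive means no potentiation, no dose response, or not a prior hit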;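 further: calcium entry triggered by an EC20 dose of DAMGO at the co-expressed mu-opioid receptor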)
[8] = biological target: Short transient receptor potential channel 4 (Mus musculus) (UniProt Q9QUQ5); assay: block of DAMGO-driven TRPC4 calcium entry – cell-based, HEK293 TRPC4/mu-opioid, Fluo-4 calcium, dose response (AID 434942;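 active means primary screen inhibitor hit that blocks the TRPC4 channel at some tested dose, yielding a dose curve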)
[9] = biological target: Short transient receptor potential channel 6 (Mus musculus) (UniProt Q61143); assay: TRPC6 blockade by TRPC4 inhibitor hits – cell-based, HEK293, membrane potential dye, duplicate, selectivity assay for TRPC4 inhibitor project, confirmation (AID 434948;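 active means active in primary screen and both duplicates, each dropping signal beyond three positive-control SD with fluorescence still positive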); settings: HEK293 TRPC6, membrane potential dye fluorescence, at 10 µM, stimulated with maximal-effect acetylcholine; stronger effect = higher value
Sequence of Short transient receptor potential channel 6 (Mus musculus) (Q61143 whole entry, looked up): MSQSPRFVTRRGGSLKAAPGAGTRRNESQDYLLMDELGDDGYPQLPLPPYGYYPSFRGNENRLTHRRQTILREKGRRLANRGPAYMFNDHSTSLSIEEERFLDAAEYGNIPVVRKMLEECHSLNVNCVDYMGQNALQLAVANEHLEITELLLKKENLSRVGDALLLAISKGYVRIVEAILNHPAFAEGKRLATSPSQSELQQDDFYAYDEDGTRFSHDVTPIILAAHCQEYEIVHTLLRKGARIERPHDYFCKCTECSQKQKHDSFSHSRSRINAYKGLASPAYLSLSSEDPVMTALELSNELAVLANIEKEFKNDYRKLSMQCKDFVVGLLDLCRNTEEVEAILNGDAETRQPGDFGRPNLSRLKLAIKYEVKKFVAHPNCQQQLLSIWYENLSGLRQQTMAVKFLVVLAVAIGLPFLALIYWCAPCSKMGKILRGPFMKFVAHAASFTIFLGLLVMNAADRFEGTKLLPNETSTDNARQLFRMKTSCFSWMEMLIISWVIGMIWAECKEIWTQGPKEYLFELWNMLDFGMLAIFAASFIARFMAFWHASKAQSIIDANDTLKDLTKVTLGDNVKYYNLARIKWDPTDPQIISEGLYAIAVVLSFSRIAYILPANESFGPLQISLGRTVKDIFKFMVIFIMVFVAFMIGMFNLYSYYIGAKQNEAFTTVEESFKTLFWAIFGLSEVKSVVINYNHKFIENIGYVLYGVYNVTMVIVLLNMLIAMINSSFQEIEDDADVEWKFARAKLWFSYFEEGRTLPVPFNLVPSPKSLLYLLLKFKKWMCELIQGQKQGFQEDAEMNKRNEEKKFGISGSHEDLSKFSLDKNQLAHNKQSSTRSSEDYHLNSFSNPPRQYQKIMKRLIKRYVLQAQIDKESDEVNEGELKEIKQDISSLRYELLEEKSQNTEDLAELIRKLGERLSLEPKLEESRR

[10] = biological target: Short transient receptor potential channel 6 (Mus musculus) (UniProt Q61143); assay: TRPC6 opening by TRPC4 activator hits – cell-based, HEK293, membrane potential dye, duplicate, selectivity assay for TRPC4 activator project, confirmation (AID 434950;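 active means membrane potential signal rise above negative control mean plus 3 SD in both duplicates, also active in the earlier TRPC4 screen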;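 on activation: 0% = buffer only wells and 100% = acetylcholine maximal-effect wells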); settings: HEK293 TRPC6, membrane potential fluorescence, at 10 µM; activation: stronger effect = higher value; outcome: activation
[11] = biological target: Short transient receptor potential channel 6 (Mus musculus) (UniProt Q61143); assay: positive modulators of mouse TRPC6 channel – HEK293 cells, membrane potential dye, duplicate, selectivity assay for TRPC4 potentiator project, confirmation (AID 434952;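 active means compound raising the membrane signal above positive-control mean plus 3 SD in both repeats, and a primary screen hit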); settings: HEK293 TRPC6, membrane potential dye fluorescence, at 10 µM, maximal acetylcholine added after compound; stronger effect = higher value
[12] = biological target: Short transient receptor potential channel 4 (Mus musculus) (UniProt Q9QUQ5); assay: calcium flux activators in TRPC4/5HT1a cells, counter-screen for TRPC4 activator project, cell-based, second counter screen, HEK293 TRPC4/5HT1a, Fluo-4 (AID 434977;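 active means calcium signal rise above buffer-control mean plus 5 SD in both duplicates, and also a hit in the primary screen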;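 further: plate controls were assay buffer for no effect and maximal serotonin response for full effect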); settings: Fluo-4 calcium flux, at 10 µM; stronger effect = higher value
[13] = serotonin-gated TRPC4 signal block – cell-based, second counter screen, HEK293 TRPC4/5HT1a, Fluo-4, counter-screen for TRPC4 inhibitor project, confirmation (AID 434978;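 active means primary screen active whose calcium signal fell more than 3 SD beyond the full-serotonin control mean in both duplicate plates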;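 further: serotonin given first at submaximal then at maximal dose after compound preincubation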); settings: Fluo-4 calcium flux, at 10 µM, serotonin added to trigger calcium flux; stronger effect = higher value
[14] = tested on: TRPC4 (mouse), co-expressed with 5HT1a in HEK293; assay: enhancement of serotonin-evoked TRPC4 response – cell-based, second counter screen, HEK293 TRPC4/5HT1a, Fluo-4, counter-screen for TRPC4 potentiator project, confirmation (AID 434979;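 active means signal rise over 3 SD above mean of control wells given weak agonist, in both repeats and first screen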); settings: Fluo-4 calcium flux, at 10 µM, serotonin added at its EC20 dose; stronger effect = higher value
[15] = nonspecific calcium rise without TRPC4 – cell-based, HEK293 mu-opioid receptor line, counter-screen for TRPC4 activator project, confirmation (AID 449723); settings: HEK293 mu-opioid cells, Fluo-4 calcium fluorescence, at 10 µM; stronger effect = higher value;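 further: counter screen cells carry the mu-opioid receptor alone and lack TRPC4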
[16] = nonspecific potentiation of DAMGO calcium response – cell-based, HEK293 mu-opioid receptor line, counter-screen for TRPC4 allosteric potentiator project, confirmation (AID 449724;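 active means calcium signal rise more than 3 SD above the low-dose agonist control mean, in both duplicate plates and the primary screen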); settings: HEK293 mu-opioid receptor cells, Fluo-4 calcium flux, at 10 µM, compound added before EC20 DAMGO stimulus; stronger effect = higher value

S=C(NCCc1ccccn1)NC1CCCCC1
inactive: outcome [2] | outcome [3] | outcome [4] | outcome [5] | outcome [6] | outcome [7] | outcome [8] | outcome [9] | outcome [11] | outcome [13] | outcome [14] | outcome [15] | outcome [16]
active: activation [1] 97% | activation [10] 24.5% | activation [12] 28.1%

COc1ccccc1/C=C/CN1CCCC(CCC(=O)NCc2ccc(F)c(F)c2)C1 (stereo unspecified)
inactive: outcome [3] | outcome [4] | outcome [5] | outcome [6] | outcome [7] | outcome [8] | outcome [9] | outcome [11] | outcome [13] | outcome [14] | outcome [15] | outcome [16]
active: activation [1] 92% | activation [2] 79% | activation [10] 43.5% | activation [12] 35.2%

O=C1/C(=C\c2cc([N+](=O)[O-])ccc2O)SC(=S)N1Cc1ccc(Cl)cc1
active: activation [1] 147% | potentiation [4] 21% | activation [10] 529% | potentiation, percent of control [11] 192% | activation [12] 147% | potentiation [14] 21% | activation [15] 158% | activation [16] 5450%
inactive: outcome [2] | outcome [3] | outcome [5] | outcome [6] | outcome [7] | outcome [8] | outcome [9] | outcome [13]

Cc1csc2c(N3CCN(C(=O)Nc4ccccc4)CC3)ncnc12
inactive: outcome [2] | outcome [3] | outcome [4] | outcome [5] | outcome [6] | outcome [7] | outcome [8] | outcome [9] | outcome [10] | outcome [11] | outcome [13] | outcome [14] | outcome [15] | outcome [16]
active: activation [1] 99% | activation [12] 48.3%

COCCn1nnnc1C(c1cc2ccc(OC)cc2[nH]c1=O)N1CCN(C2CCCCC2)CC1 (stereo unspecified)
inactive: outcome [2] | outcome [3] | outcome [4] | outcome [5] | outcome [6] | outcome [7] | outcome [8] | outcome [9] | outcome [11] | outcome [13] | outcome [14] | outcome [15] | outcome [16]
active: activation [1] 133% | activation [10] 37.5% | activation [12] 13.6%

Cc1ccc(S(=O)(=O)/N=C2/NC(=O)/C(=C\c3cc(Br)cc(Br)c3O)S2)cc1
inactive: outcome [1] | outcome [2] | outcome [3] | outcome [5] | outcome [6] | outcome [7] | outcome [8] | outcome [9] | outcome [11] | outcome [13]
active: potentiation [4] 35% | activation [10] 447% | activation [12] 45.6% | potentiation [14] 9.14% | activation [15] 60.8% | activation [16] 600%
